HepG2 tox – qHTS for Inhibitors of TGF-b: Cytotox Counterscreen; AID 588856, 2011; Potency, µM (highest dose often 46.1 µM), for the others: at the top dose activity change, negative = cytotoxicity, hits mostly cytotoxic; 410,000 tested, 0.76% active; HepG2 CAGA-GFP viability, ATP luminescence, 18 h; note: potency is the fitted concentration of half-maximal effect
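CellTiter-Glo luminescence gave cytotoxicity after 18 hours at 37 degrees C. The cells were HepG2 CAGA-GFP in 1% FBS DMEM, stimulated with 500 pg/mL TGF-beta after compound addition. %Activity was normalised to no-cell wells (complete cell-killing) and DMSO (no toxicity), and curves were fitted and classified.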
TGFb SMAD3 inh – qHTS for Inhibitors of TGF-b | HepG2 CAGA-GFP TGF-b/SMAD3 reporter, GFP fluorescence, 18 h; TGF-beta stimulated, 500 pg/mL final | Potency, µM (doses to about 46.1 µM), without a hit: top-dose activity, negative = inhibition, usual class: inhibitors | 410,000 tested, 1.2% active; note: potency is the fitted concentration of half-maximal effect; % is set by controls: 0 for no effect and ±100 for the full control effect; nearly all actives have a fitted effect of over 65% in size
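GFP signal (ex488/em500-530) from TGF-beta-stimulated HEPG2 CAGA-GFP cells, 500 pg/mL final, 18 h at 37 degrees C in DMEM plus 1% FBS, normalized to unstimulated and DMSO-stimulated controls.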
ATXN viability – Viability Counterscreen for Primary qHTS for Inhibitors of ATXN expression; S2 cells (HEK-293 line with an ATXN2-luciferase reporter) viability, CellTiter-Fluor protease fluorescence, 24 h; Potency, µM (series often up to 56.7 µM), actives largely listed as cytotoxic; 400,000 tested, 0.49% active; note: potency is the fitted concentration of half-maximal effect; nearly all actives have a fitted effect of over 40% in size
D3 antag – qHTS of D3 Dopamine Receptor Antagonist: qHTS; D(3) dopamine receptor (Homo sapiens), P35462; D3R cells, DiscoveRx beta-arrestin luminescence, antagonist mode; active compounds read low; max response, negative = inhibition, %; 360,000 tested, 2.5% active; in the data active = max response below about -50%; inconclusive = no clear call, values can overlap the other calls; note: % is set by controls: 0 for no effect and ±100 for the full control effect
Target sequence (P35462 whole entry, looked up): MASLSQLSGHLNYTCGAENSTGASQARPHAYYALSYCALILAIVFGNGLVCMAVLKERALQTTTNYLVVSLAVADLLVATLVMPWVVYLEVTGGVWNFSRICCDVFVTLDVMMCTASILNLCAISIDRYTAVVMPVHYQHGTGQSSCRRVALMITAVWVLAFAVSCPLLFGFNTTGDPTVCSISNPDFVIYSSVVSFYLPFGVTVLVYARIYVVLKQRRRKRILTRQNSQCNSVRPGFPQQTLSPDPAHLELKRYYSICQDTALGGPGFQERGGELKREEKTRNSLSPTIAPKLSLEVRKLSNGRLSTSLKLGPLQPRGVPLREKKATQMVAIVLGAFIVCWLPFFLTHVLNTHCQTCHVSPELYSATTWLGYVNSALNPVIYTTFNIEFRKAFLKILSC
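Cells expressing the human receptor were seeded at 1500 cells/well, incubated overnight at 37 degrees C in 5% CO2, then exposed to library compounds with dopamine controls for 90 minutes at 37 degrees C before luminescent detection.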
ATXN2 expr inh – Primary qHTS for Inhibitors of ATXN expression | HEK-293 ATXN2-luciferase reporter, luminescence, 24 h | Potency, µM (top dose mostly 57 µM), inactives show top-dose activity change, negative = inhibition, hits mostly inhibitors | 360,000 tested, 0.72% active; note: potency is the fitted concentration of half-maximal effect; % is set by controls: 0 for no effect and ±100 for the full control effect; nearly all actives have a fitted effect of over 55% in size
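ATXN2-luciferase reporter cells (luciferase flanked by upstream and downstream ATXN2 gene portions) were treated 24 h at 37 °C with compounds at up to 57 uM. SteadyGlo luminescence gave expression; GF-AFC fluorescence gave viability.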
DRD3 agonist – qHTS of D3 Dopamine Receptor Agonist: qHTS; D(3) dopamine receptor (Homo sapiens), P35462; D3R DiscoveRx beta-arrestin cells, luminescence, 90 min; max activation, %; 410,000 tested, 0.58% active; AID 652048, 2013; in the data active = max activation above about 30%; note: 0% is about no effect
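Agonist-mode cell screen: cells plated at 1500/well and incubated overnight at 37 °C, then exposed to library compounds for 90 min at 37 °C. Detection reagent was added for 30–60 min at room temperature, and luminescence was read.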
Starred values were filed as active, the others as inactive; i = inactive; ? = inconclusive; / = not tested or not shown; [ ] = remark or other dose. Rows were chosen to be rich in hits. Some 4.7% of all compounds tested hit in one or more screens of this group. Unless noted, calls come from the whole dose curve; as a rule, active = well fitted curve in the direction sought with a large enough effect; inconclusive = small, poorly fitted or top-dose-only effect, or another doubt; inactive = no such curve, though single readings can be large; an effect the other way counts as inactive or inconclusive.

SMILES	HepG2 tox	TGFb SMAD3 inh	ATXN viability	D3 antag	ATXN2 expr inh	DRD3 agonist
CCn1nc(C)cc1-c1nnc(Sc2ncc([N+](=O)[O-])s2)n1C	4µM*	2.8µM*	3.5µM*	-117*	/	-25
CCOC(=O)c1sc(NS(=O)(=O)c2ccccc2)nc1C	-4%	1%	i	-60*	6%	-15
CC(=O)N[C@@H](C)c1nc2ccccc2n1CCCN1CCN(c2nc(-c3ccc(C)cc3)cs2)CC1	-11%	8.9µM*	?	10	?	3
CCCCn1nnc(NC(=O)c2ccc(-c3ccccc3[N+](=O)[O-])o2)n1	7%	-15%	?	?	/	-3
CCCCC(=O)NC(c1ccccc1)c1ccc2cccnc2c1O (stereo unspecified)	-30%	?	i	-12	?	3
CCCNC(=O)c1ccc2c(=O)c(O)c(-c3ccc(F)cc3)[nH]c2c1	-35%	?	i	-13	?	14
CC(C)=CCc1c(O)cc2c(=O)c3ccc(O)cc3oc2c1O	-38%	?	?	9	23%	-11
COc1ccc(SCC(Cc2ccccc2)N2CCN(CC(C)C)CCC2=O)cc1 (stereo unspecified)	-30%	?	/	/	/	/
CCN1CCN(C2=C(NS(=O)(=O)c3ccccc3)C(=O)c3ccccc3C2=O)CC1	-115%	11µM*	?	-14	/	-11
CC(O)CN1C(=O)C(CC(=O)Nc2ccc(Cl)cc2)SC1=Nc1ccccc1 (stereo unspecified)	-67%	11µM*	?	-9	?	2
O=C1C=C(Nc2ccccc2C(=O)O)c2ccccc2C1=O	16µM*	?	i	-27	8%	-8
COc1ccc(C(CNC(=O)CSc2ccc(Br)cc2)N2CCOCC2)cc1 (stereo unspecified)	-12%	?	i	-15	-9%	-17
COc1ccc(CN2CCCC(n3cc(C(=O)N4CCCCC4)nn3)C2)c(OC)c1OC (stereo unspecified)	/	/	i	/	/	/
Oc1ccc(Br)cc1C1C=C(c2ccc3c(c2)OCO3)NC(c2ccc(F)c(Br)c2)N1 (stereo unspecified)	-96%	7.9µM*	/	/	/	/
COc1ccc2[nH]c3c(=O)n(/N=C/[C@H]4C(C)C=C(C)CC4C)c(=O)[nH]c3c2c1 (stereo partly specified)	7.1µM*	5µM*	13µM*	-22	?	0
COC(=O)C(CCSC)Nc1ncnc2onc(-c3ccc(F)cc3)c12 (stereo unspecified)	-16%	40%	i	/	-1%	-2
O=S(=O)(NCCN1CCCC1)c1cccc2cccnc12	10%	-4%	i	?	-1%	-14
COc1ccc(N(C(=O)c2cnccn2)C(C(=O)NC2CCCCC2)c2ccc(Cl)cc2)cc1 (stereo unspecified)	0%	11%	i	-11	-8%	3
COc1ccc(CCN(C)C2CCCN(C(=O)c3sccc3C)C2)cc1OC (stereo unspecified)	-4%	-1%	i	-64*	-12%	-11
COc1ccc(C(c2nnnn2-c2ccc(OC)cc2)N2CCN(C/C=C/c3ccccc3)CC2)cc1 (stereo unspecified)	2%	?	?	-89*	-15%	-14
CN(N=O)c1ccc(/C=C2\C=Cc3ccccc32)cc1	-4%	-5%	/	/	/	/
CCOC(=O)N(C)c1c(CC)nc2c(OCc3ccc(F)cc3)cccn12	2%	-11%	i	12	-29%	0
O=C(CCC(=O)N1CCN(c2ccccc2F)CC1)c1ccc(F)cc1	-34%	4%	i	12	15%	2
CCN1CCc2[nH]c3ccccc3c2C1	21%	2%	?	?	/	-20
COc1ccc(-c2cc(OC(=O)c3ccc(F)cc3)c3c(C)oc(C)c3c(=O)c2)cc1OC	-18%	29%	i	/	11%	-3
SMILES	HepG2 tox	TGFb SMAD3 inh	ATXN viability	D3 antag	ATXN2 expr inh	DRD3 agonist
Cc1cc(N2CCN(C)CC2)nc2ccc(NC(=O)Nc3cccc(Cl)c3)cc12	-107%	?	/	/	?	-22
O=C1CC(C(=O)NC2CCCCC2)C(c2ccccc2)O1 (stereo unspecified)	4%	-20%	i	-17	5%	-3
CCOC(=O)c1scc(-c2ccc(C)cc2)c1S(=O)(=O)N1CCN(c2ccccc2F)CC1	-1%	-10%	i	/	-24%	-19
COc1cccc(C(C#N)N2CCCCC2)c1O (stereo unspecified)	-2%	7%	i	-74*	2%	5
O=C(Nc1cccc(Cl)c1Cl)c1cc(S(=O)(=O)N2CCC3(CC2)OCCO3)ccc1F	10%	33%	/	/	/	-4
COc1ccc(/C=C/C(=O)O)cc1S(=O)(=O)NCc1ccco1	2%	-1%	i	1	4%	-7
COc1ccc(C2C(C#N)=C(N)Oc3n[nH]c(C)c32)cc1Cn1nnc2ccccc21 (stereo unspecified)	-26%	-11%	i	-62*	-15%	-1
Cn1c(=O)c2c(c3ccccc31)OC(=O)CC2c1ccccc1 (stereo unspecified)	0%	9%	i	/	2%	-18
COc1cc(OC)c2ccc(=O)oc2c1C(CCN1CCN(c2ccccc2)CC1)c1ccc(N(C)C)cc1 (stereo unspecified)	-20%	-25%	i	-115*	4%	-62
Cc1ccc2[nH]c3c(c2c1)CCN(C)C3	-20%	13%	i	-60*	-10%	-20
COc1cc(OC)c(NC(=O)CCn2cnc3onc(-c4ccc(F)cc4)c3c2=O)cc1Cl	0%	12%	i	/	1%	0
COc1ccccc1CNS(=O)(=O)c1cc(C(=O)Nc2cccc(C(F)(F)F)c2)ccc1F	-18%	11µM*	/	/	/	-8
COc1cccc(CNC(=O)C2CCN(S(=O)(=O)c3c(C)noc3/C=C/c3cccs3)CC2)c1	-16%	?	/	/	/	-11
O=C(/C=C/c1cccnc1)c1ccc(NC(=O)c2cccc(Br)c2)cc1	-13%	7%	i	?	-24%	-6
COc1ccc2c(c1)-c1c(sn(-c3ccc(OC)c(OC)c3)c1=S)C(C)(C)N2	-12%	-17%	i	-59*	-21%	-3
C[C@@H]1CCCCO[C@H](CN(C)Cc2ccc(C(F)(F)F)cc2)[C@H](C)CN([C@@H](C)CO)C(=O)c2cc(NC(=O)Cc3ccccc3)ccc2O1	-46%	?	13µM*	-28	0%	-8
CCOC(=O)c1ccc(NC(=O)CSc2nc(-c3cccs3)cc(C(F)(F)F)c2C#N)cc1	2%	18%	/	/	/	9
COc1ccc(CCC(C)NCc2ccc(Cl)c(Cl)c2)cc1 (stereo unspecified)	8.9µM*	13µM*	i	-55*	-25%	-17
c1ccc(NC2=NCCN2CCC2CCCCC2)cc1	1%	12%	i	-63*	-11%	-91

Compound activity: PubChem, National Center for Advancing Translational Sciences (NCATS)
